# HIV TAR-Tat – TAR RNA-Tat peptide displacers, HIV-1, primary screen, biochemical, FRET, FAM/TAMRA-labeled Tat; HIV-1 TAR RNA, Tat peptide displacement FRET; stronger effect = higher value; z-score (concentration not given with the values); 0.6% of 100,000 active; AID 1259389, 2018; active = z-score of 3 or more in at least 2 runs
# CDC25B-CDK2 inh – primary biochemical HTRF screen for blockers of M-phase inducer phosphatase 2 binding to CDK2/cyclin A | z-score (concentration not given with the values) | P30305+P24941 | HTRF CDC25B-CDK2/CyclinA binding, anti-His/anti-Flag; stronger effect = higher value | AID 1259370, 2018 | 0.72% of 94,000 active; in the data active = z-score above about 3.2
# Starred values were filed as active, the others as inactive; . = no result given. Hits are enriched below; roughly 0.9% of the tested compounds scored in any of these assays.
SMILES,HIV TAR-Tat,CDC25B-CDK2 inh
COc1ccc(Cc2nnc(-c3ccccc3)o2)cc1OC,2.6,-1.4
COc1ccc(N2CSC3=C(C#N)C(c4cc(Br)ccc4OC)CC(=O)N3C2)cc1 (stereo not given),-0.71,5.4*
CCc1nc(C)cn1S(=O)(=O)c1cc(OC)ccc1OC,0.49,0.4
COc1cc(C2CC(c3c(O)n(C)c(=O)n(C)c3=O)=Nc3ccccc3S2)ccc1O (stereo not given),1.2,-1.7
CN(C)c1ccc(O)c2c1C[C@H]1C[C@H]3[C@H](N(C)C)C(=O)C(C(N)=O)=C(O)[C@@]3(O)C(=O)C1=C2O,20*,.
N#CC1=C2SCC(O)(c3ccccc3)N2C(=O)CC1c1cccs1 (stereo not given),.,-2.3
O=C1c2ccccc2-c2onc3c(N4CCOCC4)cc(N4CCOCC4)c1c23,0.31,-0.66
O=c1[nH]c2ccc(NCC#Cc3ccccc3)cc2[nH]1,0.85,0.12
CC(C)CCNc1cc(=O)n(C)c(=O)n1C,0.12,-0.71
Cc1cccn2c(=O)c3cc(C(=O)Nc4ccc(S(N)(=O)=O)cc4)n(C)c3nc12,43*,.
COc1cc(OC)c(NC(=O)C2CCCN(S(=O)(=O)N3CCOCC3)C2)cc1Cl (stereo not given),0.09,.
Cc1ccc(-c2nnc(Nc3cccc(O)c3)c3ccccc23)cc1S(=O)(=O)N(C)C,1.6,-2.1
COc1ccc(C2CC(=O)N3CN(C4CCCC4)CSC3=C2C#N)cc1OC (stereo not given),-2.1,5.9*
CCCN(CCC)CCNC(=O)c1cc2c(s1)-c1ccc(Cl)cc1S(=O)(=O)C2,1.5,-0.81
COc1cscc1C(=O)Nc1cc(C(F)(F)F)cc(C(F)(F)F)c1,.,-0.73
COC(=O)C1=C(C(=O)OC)SC(=C2C(=S)C(C)(C)Nc3ccc(OC)cc32)S1,1.3,-6.5
CCc1nn(CC(=O)NC2CCCC2)c(=O)c2cc3occc3n12,1.8,-0.49
CC(C)n1cnc2cc(NCc3ccco3)ccc21,0.19,7.8*
COc1ccc(NC(=O)Nc2nnc(COc3ccccc3F)s2)cc1,1.2,4.7*
O=C(NC(NC(=S)Nc1ccccc1Br)C(Cl)(Cl)Cl)c1ccccc1 (stereo not given),.,1.2
CC(C)(C)C1CCc2c(sc3nc(CCC(=O)Nc4ccccc4)[nH]c(=O)c23)C1 (stereo not given),0.13,.
Fc1cccc(Cl)c1Cn1c(C2CCCO2)nc2ccccc21 (stereo not given),0.9,-1.1
O=C(O/N=C1\Cc2ccccc2C1=O)c1cccs1,.,-0.52
CCc1ccccc1N1CSC2=C(C#N)C(c3cccs3)CC(=O)N2C1 (stereo not given),-0.35,6.7*
Cc1nn2cc(-c3ccccc3)cc2c2c(C)n(Cc3ccccc3)c(C)c12,0.12,-0.81
SMILES,HIV TAR-Tat,CDC25B-CDK2 inh
CCCc1nc(N2CCCC2)c(C#N)c2c1CCCC2,.,-1.4
CC(C)Cn1cc(NC(=O)N(Cc2ccccc2)C(C)C)c2ccccc2c1=O,6.6*,.
O=C(O)c1cc(=O)c2cccc(O)c2[nH]1,5.3*,.
CCOC(=O)C1CCN(c2cc(NCc3ccco3)c3c4c(onc24)-c2ccccc2C3=O)CC1,-4,15*
Cc1nc(-c2cccs2)c(CC(=O)N2C[C@H](C)C[C@H](C)C2)s1,-1.7,-1.6
O=C(C1CCN(c2ccc(-c3cccs3)nn2)CC1)N1CCN(c2ccc(F)cc2)CC1,-0.21,.
CCOC(=O)c1[nH]c(=O)[nH]c1Cn1nc(C)cc1C,.,-4.9
Cc1nn2c(=O)cc(COc3cccc(C)c3C)nc2s1,-0.75,-1
Cc1cccc(CSc2nc3c(c(=O)[nH]2)C(c2cc(F)cc(F)c2)CC(=O)N3)c1 (stereo not given),2.5,1.5
COc1ccc(Nc2cc(N3CCOCC3)c3noc4c3c2C(=O)c2ccccc2-4)cc1,-6.7,1.3
Cc1cc(-c2ccc(C)c(S(=O)(=O)NCc3ccc(OC(C)C)cc3)c2)on1,0.6,.
CN(C)CCCNc1cc(N2CCN(c3ccc(F)cc3)CC2)c2noc3c2c1C(=O)c1ccccc1-3,28*,7.4*
OCCNC(=S)Nc1ccc2nc3c4ccccc4c4ccccc4c3nc2c1,.,21*
CCc1ccc(-c2[nH]nc3nc(-c4ccc(OC)c(Br)c4)cc(C(=O)O)c23)cc1,2.7,.
Nc1n[nH]c2cc(=O)[nH]c(O)c12,.,-0.59
Cc1cc(=O)[nH]c2c1cnn2C1CCCCC1,2.5,1.2
COc1ccc(C2C3=C(Nc4nc(N)[nH]c(=O)c42)c2ccccc2C3=O)cc1 (stereo not given),3.7*,14*
Cc1sc2ncn(CC(=O)N(C)C3CCCCC3)c(=O)c2c1S(=O)(=O)N1CCN(C)CC1,-0.17,15*
COc1ccc(NC(=O)C(C)Sc2nnc(Cc3c(C)nc4ccccn4c3=O)n2C)cc1 (stereo not given),-0.14,16*
CCOC(=O)CSc1ccc([N+](=O)[O-])cc1Cl,.,-1.6
COc1ccccc1Nc1nc2c(S(=O)(=O)c3ccccc3)nnn2c2ccccc12,0.54,1
COc1cc(CNC(=O)c2sc3nc(-c4ccncc4)ccc3c2N)cc(OC)c1,1.2,-1.5
O=C(Nc1ncc(Cc2cc(Cl)ccc2Cl)s1)c1ccccc1I,.,-2.9
O=C(O)c1cccc(Nc2cc(N3CCOCC3)c3noc4c3c2C(=O)c2ccccc2-4)c1,7*,-0.18
Cc1ccc(N2CSC3=C(C#N)C(c4cccs4)CC(=O)N3C2)cc1C (stereo not given),-1.5,6.2*
SMILES,HIV TAR-Tat,CDC25B-CDK2 inh
CC(C)NC(=O)c1sc(=S)n2c1[nH]c(=O)c1ccc(C(=O)NCCCN3CCCC3=O)cc12,8.5*,.
O=C(O)c1c[nH]c2ccc(S(=O)(=O)N3CCC(O)CC3)cc2c1=O,0.26,.
CCNc1cc(N(C)CCO)c2noc3c2c1C(=O)c1ccccc1-3,-0.08,-0.52
O=C(CN1C(=O)c2ccccc2Sc2ncccc21)Nc1ccc2c(c1)OCO2,13*,.
Cc1ccc(C)c(NC(=O)N2CCC3(CC2)Nc2cc(F)ccc2-n2cccc23)c1,0.05,.
O=C(NCCCO)Nc1ccc2snnc2c1,1.5,6.5*
O=C1CCCNc2nn(-c3ccccc3)cc21,1.7,.
COc1cccc2c1Oc1[nH]c(-c3ccc(O)cc3)nc(=S)c1C2,-0.64,0.26
CNS(=O)(=O)c1cn(CC(=O)N2c3ccccc3CC2C)cc1S(=O)(=O)NC (stereo not given),0.26,.
CCOc1ccc(N2CC(C)Cn3c2nc2c3c(=O)[nH]c(=O)n2C)cc1 (stereo not given),-0.16,-1.4
N#Cc1c(NC(=O)C2CC(=O)OC23CCCCC3)sc2c1CCCCC2 (stereo not given),0.83,-0.05
Cc1ccc2[nH]c(=O)c(-c3noc(-c4ccco4)n3)cc2c1,28*,10*
O=C(NCc1ccc2c(c1)OCO2)Nc1ccc2snnc2c1,.,-2.3
O=C1c2c(O)cc(O)cc2OC(c2ccc(O)c(O)c2)C1O (stereo not given),.,-1
CCC(C(=O)NCCc1cccs1)n1nc(C)c2sc3ccccc3c2c1=O (stereo not given),1.5,-1.1
